Most compounds without a hit are left out; they make up all but 1.1% or so of the library.
Rv3671c inh – inhibitors of M. tuberculosis serine protease Rv3671c. 320,000 tested, 0.048% active. inhibition, % at 5.96 µM. P9WHR9; in the data active means inhibition above about 38%;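 further: extracellular domain of Rv3671c used as enzyme; 0% = enzyme with DMSO and 100% = no enzyme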
RecA intein inh – blocks M. tuberculosis RecA intein splicing; cell-free RecA intein splicing, fluorescence; inhibition, % (concentration not given with the values); 290,000 tested, 0.75% active; P9WHJ3; in the data active means inhibition above about 30%; inconclusive means no clear call, values can overlap the other calls;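 further: 0% = vehicle wells and 100% = reference inhibitor control wells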
Mtb betalactam – beta-lactam sensitization of Mtb H37Rv | M. tuberculosis H37Rv growth with meropenem, percent inhibition | inhibition, % at 25 µM | 330,000 tested, 0.27% active; call rule not given here;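 further: growth measured after seven days incubation then overnight dye step; 0% = bacteria only wells and 100% = bacteria with antibiotic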
Mtb UGM inh – blocks M. tuberculosis UGM enzyme. P9WIQ1. purified UGM, fluorescence polarization probe displacement. inhibition, % at 10 µM. 320,000 tested, 0.06% active. AID 504406; in the data active means inhibition above about 10%, passing the limit was not always enough; inconclusive means no clear call, values can overlap the other calls
PriA SSB inh – K. pneumoniae PriA-SSBct interaction inhibition. inhibition, % at 33 µM. 430,000 tested, 0.6% active. AlphaScreen SSBct-PriA binding, biotinylated peptide. AID 1272365; in the data active means inhibition mostly above about 37%, no sharp cut-off; inactive means mostly below about 20%;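 further: plate controls were negative control peptide for no effect and reference peptide for full effect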
Numbers without * were called inactive; i = inactive; ? = inconclusive; · = no result shown; ! = a repeat was not active.

SMILES	Rv3671c inh	RecA intein inh	Mtb betalactam	Mtb UGM inh	PriA SSB inh
O=C(Nc1nc(-c2ccccn2)cs1)c1ccc([N+](=O)[O-])o1	-13	-17	93	-3	51*
Oc1cnn(-c2ccccc2)c1	2	63*	94	1	-11
O=C(NCCCn1nc(-c2ccco2)ccc1=O)c1cccc2ccccc12	·	·	·	·	-6
O=C(NCCC(O)c1cc2ccccc2o1)C1COc2ccccc2O1 (stereo unspecified)	·	·	·	·	-20
COc1cccc(CSc2nc(CC(=O)Nc3nccs3)cc(=O)[nH]2)c1	·	·	·	·	-14
CC1(C)Cc2ccccc2C(Nn2cnnc2)=N1	2	1	-6	5	-13
Cc1ccc(NC2=C(Cl)C(=O)c3ccccc3C2=O)cc1	-1	4	10	0	11
CC(=NNC(=S)N1CC2CCC(CC2)C1)c1nccs1	·	·	·	·	57*
NCCS(=O)(=O)N1CCN(c2cccc(Cl)c2)CC1	·	·	·	·	-7
CCC(C)C1C(C#N)=C(N)Oc2n[nH]c(-c3ccccc3)c21 (stereo unspecified)	-8	5	-4	3	0
c1ccc2c(-c3nn[nH]n3)cccc2c1	-4	0	-1	4	-11
O=S1(=O)N=C(NN=Cc2ccccn2)c2ccccc21	·	·	·	·	82*
COC(=O)c1ccc(NC(=O)CN2CCN(c3ccccc3C)CC2)cc1	-4	-2	35	0	11
CC1CCc2c(sc3c2C(=O)NC(c2ccccn2)N3)C1 (stereo unspecified)	·	·	·	·	67*
CCOC(=O)c1oc2ccccc2c1NC(=O)C1CCN(S(=O)(=O)c2ccc(OC)cc2)CC1	·	·	·	·	-1
COc1ccccc1CNC(=O)c1csc(Nc2ccc(S(C)(=O)=O)cc2)n1	·	·	·	·	-12
Cc1ccc(N2CC(c3nc4ccccc4n3Cc3ccccc3F)CC2=O)cc1C (stereo unspecified)	·	·	·	·	11
O=C1OC(c2cccs2)=N/C1=C\c1ccc(-c2cccc(Cl)c2)o1	-7	4	95	3	91*
COc1cc(C2NC(=O)C(C#N)=C(Nc3cccc(C)c3)S2)ccc1O (stereo unspecified)	3	87*	-9	0	-6
Cc1nccn1-c1cc(NCCNS(=O)(=O)c2ccc(C(F)(F)F)cc2)ncn1	·	·	·	·	-9
COc1ccccc1N1COc2ccc3c(=O)c(-c4ccccc4)coc3c2C1	·	·	·	·	32*
NC(=O)c1ccnc2c(O)cccc12	4	·	-3	0	41*
O=[N+]([O-])c1cccc(-c2csc(=Nc3ccccc3)n2N2CCOCC2)c1	·	·	·	·	64*
COc1cccc(CNc2ccc3[nH]c(=O)[nH]c3c2)c1OCc1ccccc1	·	8	3	-3	47*
CCOCCCn1c(NC(=O)Nc2cccc(Cl)c2)c2ccccc2nc1=O	·	·	·	·	14
SMILES	Rv3671c inh	RecA intein inh	Mtb betalactam	Mtb UGM inh	PriA SSB inh
COc1ccc(-c2cn3cccnc3n2)cc1NC(=O)c1cccc(C(F)(F)F)c1	·	·	·	·	-7
COc1ccc(NC(=O)Cn2nc(C3CC3)c3cnn(-c4ccc(F)cc4)c3c2=O)cc1	·	·	·	·	0
CC(Nc1cccc2ccccc12)C(=O)NN=Cc1ccccn1 (stereo unspecified)	·	·	·	·	85*
Cc1ccc(C=Nn2c(C3CCCCC3)n[nH]c2=S)cc1	·	·	·	·	3
O=C(Nc1ccc(Cl)cc1)c1cc(Br)ccc1OCC(=O)N1CCOCC1	-13	4	6	0	44*
CCc1cc(=O)[nH]c(-n2[nH]c(-c3ccccc3)cc2=O)n1	1	4	-1	0	3
CCn1c(=O)c(C(=O)Nc2ccc(Cl)c(Cl)c2)cc2cccnc21	·	·	·	·	-9
CCCN1CCCc2cc(CCNS(=O)(=O)CCc3ccccc3)ccc21	·	·	·	·	71*
COC(=O)C1CC(OC)CN1C(=O)c1cccnc1SC (stereo unspecified)	·	·	·	·	1
COc1ccc(NC(=O)COc2ccc(/C=C/c3cc[n+](C)cc3)cc2OC)cc1	1	6	2	-1	-6
NCC(=O)Nn1cnnc1CN	·	·	·	·	98*
COc1ccccc1NC(=O)CSc1nnc(-c2cccc(C)c2)n1Cc1ccco1	·	·	·	·	59*
Cc1oc(-c2ccccc2)nc1Cn1c(=O)n(Cc2ccc(F)cc2)c(=O)c2sccc21	·	·	·	·	-2
O=C(Nc1nc(-c2ccccn2)cs1)c1ccccc1[N+](=O)[O-]	·	·	·	·	105*
CS(=O)(=O)C1=NN2C(=N)/C(=C\c3ccc(OC(=O)c4ccco4)cc3)C(=O)N=C2S1	2	37*	76	-1	0
CCN1c2ccccc2NC2N=C(OC)C(c3ccccc3)C21 (stereo unspecified)	0	15	-2	-1	54*
O=C(NC[C@@](O)(c1ccccc1)C1CC1)C(=O)Nc1cccnc1	·	·	·	·	-8
CC(=O)NC1C(=O)N(CCN2CCOCC2)c2ccc(C)cc21 (stereo unspecified)	17	65*	-7	1	-9
COc1ccccc1NC(=O)C1=C(C)Nc2nc(-c3cccs3)nn2C1c1ccccc1[N+](=O)[O-] (stereo unspecified)	·	·	·	·	35*
O=C(Nc1nc(-c2ccccn2)cs1)c1cc(Cl)ccc1[N+](=O)[O-]	3	0	89	0	64*
COc1ccc(N=c2cc(-c3ccc(O)cc3)oc3ccccc23)cc1	9	7	98	-7	42*
CCCC(CCC)=NNc1ccc(S(=O)(=O)Nc2ccccc2OC)cc1[N+](=O)[O-]	-2	-2	-2	2	41*
CC(C)(C)OC(=O)NN=Cc1ccc(OC(=O)c2cccs2)cc1	·	·	·	·	2
CC(=NNS(=O)(=O)c1cccc([N+](=O)[O-])c1)c1cc2ccccc2o1	·	·	·	·	-5
CS(=O)(=O)Nc1cccc(NC(=O)C2CN(C(=O)c3ccc4c(c3)OCO4)C2)c1	·	·	·	·	-6
SMILES	Rv3671c inh	RecA intein inh	Mtb betalactam	Mtb UGM inh	PriA SSB inh
CC(=O)c1ccc(NN=C(C(N)=O)C2=NC(C)(C)Cc3ccccc32)cc1	·	·	·	·	50*
O=[N+]([O-])c1cc2c(cc1C=Nn1c(-c3ccccn3)n[nH]c1=S)OCO2	·	·	·	·	99*
COC1(CNS(=O)(=O)CC23CCC(CC2=O)C3(C)C)CCSC1 (stereo unspecified)	·	·	·	·	40*
CC(=NNC(=S)Nc1ccc(C)cc1)c1cc2ccccc2o1	·	·	·	·	38*
O=C(NCc1ccccc1Br)c1cccc2c1C(=O)c1ccc(N3CCC(Cc4ccccc4)CC3)cc1S2(=O)=O	-18	·	-4	8	4
COc1ccc(-c2csc(NC(=O)CN3C(=O)C4CCCCC4C3=O)n2)cc1OC (stereo unspecified)	7	6	-4	?	8
CCN(CC)C(=O)CSc1nnc2nnc3cc(C)ccc3n12	6	-2	78	0	1
CC(C)CC(NC(=O)CCl)c1ccccc1 (stereo unspecified)	3	44*	93	2	-5
O=Cc1sc(=O)n(Cc2cccc(C(=O)O)c2)c1Cl	5	54*	-2	-13	-10
Cc1ccc(-n2c(Cc3cccn3C)nnc2SCC(=O)Nc2ccc3c(c2)OCO3)cc1	5	·	7	-5	39*
COc1ccc(/C(=C\Nc2ccc(C)c(C)c2)C(C)=O)cc1OC	-2	4	-5	0	-7
